Measurements from PubChem BioAssay (NCI).
About 79,000 compounds went through this panel and 15% of them were active in at least one assay; those are over-represented in the sample as a whole. The source made the active and inactive calls. No stated cut-off is given here; in the data, active means growth inhibition above about 70%; inactive means the rest.

How the values were obtained:
[1] = NCI Yeast Anticancer Drug Screen. Data for the rad50 strain (AID 155);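 further: 0% = growth of vehicle-only cultures of the same strain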; conditions: S. cerevisiae rad50 strain growth inhibition, stronger effect = higher value
How it was run: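 Inhibition values express reduced yeast growth in compound-treated cultures relative to vehicle-treated controls.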

[2] = NCI Yeast Anticancer Drug Screen. Data for the mec2-1 strain (AID 157); conditions: S. cerevisiae mec2-1 strain, stronger effect = higher value
How it was run: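 Mutant yeast (mec2-1) grown with compound; growth inhibition relative to vehicle control reported.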

[3] = NCI Yeast Anticancer Drug Screen. Data for the sgs1 mgt1 strain (AID 161);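 further: 0% = growth of cultures given vehicle only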; conditions: S. cerevisiae sgs1 mgt1 strain, stronger effect = higher value
How it was run: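 Compounds are added to genetically altered yeast, and growth is compared with cultures given vehicle alone to give percent inhibition.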

[4] = NCI Yeast Anticancer Drug Screen. Data for the cln2 rad14 strain (AID 165);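 further: 0% = growth equal to vehicle treated cultures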; conditions: S. cerevisiae cln2 rad14 strain, stronger effect = higher value
How it was run: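 Readout is yeast growth inhibition versus vehicle-treated controls, using a strain with cln2 and rad14 alterations exposed to compound.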

[5] = NCI Yeast Anticancer Drug Screen. Data for the bub3 strain (AID 167); conditions: S. cerevisiae bub3 mutant strain, stronger effect = higher value
How it was run: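 Steps: expose the mutant yeast strain to compound; grow alongside vehicle-treated cultures; measure growth; express inhibition against the vehicle cultures.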

[6] = NCI Yeast Anticancer Drug Screen. Data for the mlh1 rad18 strain (AID 175); conditions: S. cerevisiae mlh1 rad18 strain growth inhibition, stronger effect = higher value
How it was run: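 Genetically defined yeast (DNA repair-deficient) exposed to compounds; growth inhibition determined relative to vehicle.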

[7] = at 5.0 µM (retest, dose inferred, filed as 0.5)
[8] = at 50.0 µM (retest, dose inferred, filed as 5.0)

Measured: growth inhibition

Clc1ccccc1C(Cc1c(Cl)cccc1Cl)Cn1ccnc1 (stereo not given)
inactive: [2]; [7] 58% | [4]; [7] 62%
active: [1]; [7] 74% | [1]; [8] 78% | [1]; at 50.0 µM 99.8% | [2]; [8] 78% | [2]; at 50.0 µM 99.8% | [3]; [7] 70% | [3]; [8] 91% | [3]; at 50.0 µM 99.8% | [4]; [8] 86% | [4]; at 50.0 µM 98.8% | [5]; [7] 75% | [5]; [8] 95% | [5]; at 50.0 µM 99.7% | [6]; [7] 77% | [6]; [8] 92% | [6]; at 50.0 µM 99.8%

OC(Cc1ccc2ccccc2c1)CN1CCC(c2ccccc2)CC1 (stereo not given)
active: [1]; [8] 84% | [1]; at 50.0 µM 89.3% | [2]; [8] 80% | [2]; at 50.0 µM 83.5% | [3]; [8] 76% | [3]; at 50.0 µM 91.2% | [4]; [7] 70% | [4]; [8] 88% | [4]; at 50.0 µM 90.1% | [5]; [8] 96% | [5]; at 50.0 µM 91.6% | [6]; [7] 81% | [6]; [8] 94% | [6]; at 50.0 µM 90.5%
inactive: [1]; [7] 56% | [2]; [7] 37% | [3]; [7] 24% | [5]; [7] 67%

O=C(Nc1ccc(Br)cc1)c1c(-c2ccccc2)c2ccc(O)cc2oc1=O
active: [1]; [8] 96% | [1]; at 50.0 µM 96.3% | [2]; [8] 97% | [2]; at 50.0 µM 95.5% | [3]; [8] 93% | [3]; at 50.0 µM 98.6% | [4]; [8] 95% | [4]; at 50.0 µM 94% | [5]; [8] 96% | [5]; at 50.0 µM 97.2% | [6]; [8] 96% | [6]; at 50.0 µM 98.4%
inactive: [1]; [7] 0% | [2]; [7] -9% | [3]; [7] -5% | [4]; [7] -7% | [5]; [7] -10% | [6]; [7] -3%

CN(C)CC(O)c1cc(-c2ccc(Cl)c(Cl)c2)nc2c(Cl)cc(Cl)cc12 (stereo not given)
inactive: [1]; [7] 3% | [2]; [7] -3% | [3]; [7] -9% | [4]; [7] -4% | [5]; [7] 0% | [6]; [7] 1%
active: [1]; [8] 98% | [1]; at 50.0 µM 97.8% | [2]; [8] 99% | [2]; at 50.0 µM 98.5% | [3]; [8] 99% | [3]; at 50.0 µM 98.5% | [4]; [8] 97% | [4]; at 50.0 µM 98.2% | [5]; [8] 75% | [5]; at 50.0 µM 98.3% | [6]; [8] 98% | [6]; at 50.0 µM 98%

O=C(OCCCN1CCCC1)C(c1ccccc1)C1CCCCC1 (stereo not given)
active: [2]; [8] 87% | [3]; [8] 91% | [3]; at 50.0 µM 85.9% | [4]; [8] 81% | [4]; at 50.0 µM 79.8% | [5]; [8] 91% | [6]; [8] 95% | [6]; at 50.0 µM 80.2%
inactive: [1]; [7] 20% | [1]; [8] 67% | [1]; at 50.0 µM 63.8% | [2]; [7] 9% | [2]; at 50.0 µM 52.4% | [3]; [7] 23% | [4]; [7] 13% | [5]; [7] 33% | [5]; at 50.0 µM 54.4% | [6]; [7] 42%

O=C1c2ccc(O)c(O)c2C(=O)c2cccc(O)c21
inactive: [1]; [7] 68% | [1]; at 50.0 µM 28.1% | [2]; [7] 30% | [2]; [8] 49% | [2]; at 50.0 µM 3.9% | [3]; at 50.0 µM 36.6% | [4]; [7] 34% | [4]; [8] 46% | [4]; at 50.0 µM 22.7% | [5]; at 50.0 µM 18.4% | [6]; at 50.0 µM 26.3%
active: [1]; [8] 72% | [3]; [7] 83% | [3]; [8] 84% | [5]; [7] 91% | [5]; [8] 93% | [6]; [7] 83% | [6]; [8] 88%

C/C(=N\NC(=O)N/N=C(\C)c1ccccn1)c1ccccn1
inactive: [1]; [7] 0% | [1]; [8] 16% | [1]; at 50.0 µM -6.55% | [2]; [7] -18% | [2]; [8] -16% | [2]; at 50.0 µM 16.8% | [3]; [7] 7% | [3]; [8] 24% | [3]; at 50.0 µM 35.9% | [4]; [7] -21% | [4]; [8] 1% | [4]; at 50.0 µM 2.95% | [5]; [7] 2% | [5]; [8] -13% | [5]; at 50.0 µM 35.5% | [6]; [7] 14% | [6]; [8] -6% | [6]; at 50.0 µM -5.95%

C=CCOc1c(CCC)cc(CN)cc1CCC
inactive: [1]; [7] -2% | [1]; [8] 2% | [1]; at 50.0 µM 4.45% | [2]; [7] -2% | [2]; [8] -6% | [2]; at 50.0 µM -8.2% | [3]; [7] 5% | [3]; [8] 23% | [3]; at 50.0 µM 24.6% | [4]; [7] 1% | [4]; [8] -7% | [4]; at 50.0 µM 58.5% | [5]; [7] -3% | [5]; [8] 7% | [5]; at 50.0 µM 2.55% | [6]; [7] -1% | [6]; [8] 11% | [6]; at 50.0 µM 49.8%

CCOc1nc(N)nc(C)c1N=Nc1ccc(Cl)cc1
inactive: [1]; [7] 16% | [2]; [7] 4% | [2]; [8] 58% | [2]; at 50.0 µM 67.7% | [3]; [7] 14% | [4]; [7] -5% | [4]; [8] 35% | [5]; [7] -1% | [5]; [8] 19% | [6]; [7] 25%
active: [1]; [8] 76% | [1]; at 50.0 µM 95.5% | [3]; [8] 75% | [3]; at 50.0 µM 91.9% | [4]; at 50.0 µM 74.8% | [5]; at 50.0 µM 97.3% | [6]; [8] 88% | [6]; at 50.0 µM 89.6%

Cc1cc(O)c(C(=O)/C=C/c2ccnc3ccccc23)c(=O)o1
inactive: [1]; [7] -7% | [1]; [8] 5% | [1]; at 50.0 µM -9.7% | [2]; [7] -17% | [2]; [8] -1% | [2]; at 50.0 µM -6.65% | [3]; [7] 6% | [3]; [8] 20% | [3]; at 50.0 µM -2% | [4]; [7] 11% | [4]; [8] 8% | [4]; at 50.0 µM -13.4% | [5]; [7] 22% | [5]; [8] 8% | [5]; at 50.0 µM -4.8% | [6]; [7] 15% | [6]; [8] 8% | [6]; at 50.0 µM -23.2%
